For 100 compounds, inhibition results are on record in PubChem BioAssay AID1220 (Sanford-Burnham Center for Chemical Genomics, 2008).

Out of some 190,000 compounds screened, about 1,300 (0.68%) were called active. No stated cut-off is given here; in the data, active means inhibition above about 50%; inactive means the rest. For the sample, actives were picked, then their nearest neighbours and some compounds at random.

This assay deals with Mannose-6-phosphate isomerase (Homo sapiens) (UniProt P34949). The assay is described as follows: human PMI inhibitors, high substrate, primary screen, biochemical, fluorescence intensity, high mannose 6-phosphate (AID 1220). To be noted: recombinant PMI enzyme, coupled fluorescence intensity; at 20 µM; stronger effect = higher value.
Chain of Mannose-6-phosphate isomerase (Homo sapiens) (P34949 whole entry, looked up): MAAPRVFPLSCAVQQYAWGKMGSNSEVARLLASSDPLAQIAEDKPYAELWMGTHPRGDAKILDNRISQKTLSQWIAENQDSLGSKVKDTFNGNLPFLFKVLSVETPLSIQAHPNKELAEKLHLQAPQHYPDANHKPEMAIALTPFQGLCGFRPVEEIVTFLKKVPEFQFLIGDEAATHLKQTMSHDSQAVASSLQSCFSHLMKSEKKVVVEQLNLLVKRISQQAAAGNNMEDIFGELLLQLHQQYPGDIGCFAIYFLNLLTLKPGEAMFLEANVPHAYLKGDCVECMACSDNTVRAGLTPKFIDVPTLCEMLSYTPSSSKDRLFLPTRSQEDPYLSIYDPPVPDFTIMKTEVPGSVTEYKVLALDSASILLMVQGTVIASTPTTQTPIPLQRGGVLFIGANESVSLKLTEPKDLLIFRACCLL
Take `CCCCn1c(NS(=O)(=O)c2ccccc2)c(C(=O)OCC)c2nc3ccccc3nc21`: the inhibition is 42.5% (inactive).

As to `O=[N+]([O-])c1ccc(NCCO)c2ncccc12`, the inhibition is 35.9% (inactive).

On to `COc1ccc(NP(=O)(Nc2ccc(OC)cc2)Oc2ccccc2)cc1`, for which the inhibition is -1.9% (inactive).

`COc1cccc(C(=O)C2CCCN(Cc3ccon3)C2)c1` (stereo not given): the inhibition was 8.8% (inactive).

As to `O=c1[nH]c(O)c(N=Nc2ccc([N+](=O)[O-])cc2)c(=O)[nH]1`, the inhibition was -7.5% (inactive).

With `COc1ccc(NC2(C#N)CCCCC2)cc1`, the inhibition was 52.7% (active).

In the case of `COc1cccc(NC(=O)CN2CC(c3ccccc3)CC2=O)c1` (stereo not given), the inhibition was -4.8% (inactive).

On to `O=C(c1ccc2c(c1)OCO2)C1CCCN(CC2CCCCC2)C1` (stereo not given), for which the inhibition is 12.9% (inactive).

With `CC(C)OC(=O)c1c(N)n(CC2CCCO2)c2nc3ccccc3nc12` (stereo not given), the inhibition was 16.9% (inactive).

Turning to `O=C1/C(=C\c2ccc3c(c2)OCO3)N2CCC1CC2`, the inhibition was 5.7% (inactive).

For `C=CCn1c(O)c(C(CC)=Nc2ccccc2NC(C)=O)c(=O)[nH]c1=O`, the inhibition is 0.5% (inactive).

On to `O=[N+]([O-])c1ccc(N2CCCC2)c2ccncc12`, for which the inhibition was 47.4% (inactive).

On to `CCC(CO)Nc1ccc([N+](=O)[O-])c2cccnc12` (stereo not given), for which the inhibition is 38.6% (inactive).

`Nc1c(C(=O)OC2CCCCC2)c2nc3ccccc3nc2n1CC1CCCO1` (stereo not given): the inhibition is 24.9% (inactive).

With `CCCCn1c(N)c(C(=O)NCCN2CCOCC2)c2nc3ccccc3nc21`, the inhibition was 48.6% (inactive).

For `O=C1/C(=C\c2cc3c(cc2Cl)OCO3)N2CCC1CC2`, the inhibition was 57.2% (active).

For the compound `CCCCCn1c(N)c(C(=O)NCCN2CCOCC2)c2nc3ccccc3nc21`, the inhibition is 51.4% (active).

As for `O=c1[nH]c(=S)n(Cc2ccc(F)cc2)c(O)c1C=NCC1CCCO1` (stereo not given), the inhibition was 6.1% (inactive).

Take `CC(NCc1ccccc1Cl)C(O)c1ccccc1` (stereo not given): the inhibition was -3.1% (inactive).

As to `CCC[N+]12CCC(CC1)C(=C(c1ccccc1)c1ccccc1)C2`, the inhibition was 5.9% (inactive).

As to `CC(C)CCOC(=O)c1c(N)n(CC2CCCO2)c2nc3ccccc3nc12` (stereo not given), the inhibition is 5.9% (inactive).

With `O=C1C(=O)c2ccccc2-c2ccccc21`, the inhibition was 1.8% (inactive).

On to `Cc1sc2ncn(CC(=O)NCCCC(=O)N3CCC4(CC3)OCCO4)c(=O)c2c1C`, for which the inhibition is -1.4% (inactive).

On to `CCCCCCC(=O)c1c(O)n(-c2ccccc2OC)c(=O)[nH]c1=O`, for which the inhibition is -8.9% (inactive).

Regarding `CN1CCN(S(=O)(=O)c2cnc(Cl)c(Br)c2)CC1`, the inhibition is 10.5% (inactive).

As for `O=c1[nH]c(O)c(N=Nc2ccc3c(c2)OCCO3)c(=O)[nH]1`, the inhibition was 2.6% (inactive).

For `O=C(N=Nc1c(O)[nH]c(=O)[nH]c1=O)C1COc2cc3ccccc3cc2O1` (stereo not given), the inhibition is 51.7% (active).

Regarding `CN1CCN(c2ccc(F)cc2N)CC1`, the inhibition is -0.9% (inactive).

Take `CCN(CC)CCCN=C(C)c1c(O)n(C2CCCCC2)c(=O)[nH]c1=O`: the inhibition is -9.1% (inactive).

Turning to `O=[N+]([O-])c1ccc(NCc2ccccc2)c2nonc12`, the inhibition is 43.9% (inactive).

`CC(C)OCCCNC(=O)c1c(N)n(CC2CCCO2)c2nc3ccccc3nc12` (stereo not given): the inhibition was 22.1% (inactive).

In the case of `CC(O)CNc1ccc([N+](=O)[O-])c2cccnc12` (stereo not given), the inhibition was 52.2% (active).

Turning to `Cc1nonc1OCCNCCNc1ccc([N+](=O)[O-])c2cccnc12`, the inhibition is 39% (inactive).

As to `Cn1ncnc2c(=O)n(C)c(=O)nc1-2`, the inhibition is 61.6% (active).

Take `NC(=O)c1ccc(N=Nc2c(O)[nH]c(=O)[nH]c2=O)cc1`: the inhibition is 2.6% (inactive).

Consider `O=[N+]([O-])c1ccc(N2CCOCC2)c2ccncc12`, for which the inhibition is 55.8% (active).

For the compound `CCOC(=O)c1c(C)n(Cc2ccccc2)c2ccc(O)cc12`, the inhibition was 40.8% (inactive).

For `CCN(CCNc1ccc([N+](=O)[O-])c2cccnc12)S(=O)(=O)c1ccccc1`, the inhibition was 8.2% (inactive).

`Cc1ccc(-c2nn(Cc3ccccc3)cc2C=O)cc1`: the inhibition was 3.6% (inactive).

As to `COc1ccc(N=Cc2c(O)n(Cc3cccs3)c(=O)[nH]c2=O)cc1`, the inhibition is 0.9% (inactive).

Turning to `CCN(CC)P(=S)(c1c(C)nc2ccccn12)c1c(C)nc2ccccn12`, the inhibition was -6.3% (inactive).

Turning to `CCn1nc(/C=C/c2ccccc2)nc2c(=O)n(C)c(=O)nc1-2`, the inhibition was 46.6% (inactive).

Turning to `Cc1cc(=O)n(-c2ccccc2)n1-c1ccccc1`, the inhibition is -4.7% (inactive).

As to `CCN(CC)CC(O)c1ccc(C2CCCC2)cc1` (stereo not given), the inhibition was -5.5% (inactive).

`O=[N+]([O-])c1ccc(N2CCOCC2)c2cccnc12`: the inhibition is 36.9% (inactive).

Regarding `CCOC(=O)c1c(-n2c(C)cc(/C=C3\C(=O)NC(=O)N(C)C3=O)c2C)sc2c1CCCC2`, the inhibition was 12.7% (inactive).

Turning to `CCC(C)NC(=O)c1c(N)n(CC2CCCO2)c2nc3ccccc3nc12` (stereo not given), the inhibition was 64.3% (active).

Consider `OCC12COC3c4ccccc4C(OC1)N32` (stereo not given), for which the inhibition is 5.1% (inactive).

On to `CCOC(=O)c1c(NS(=O)(=O)c2ccccc2)n(CCCOC)c2nc3ccccc3nc12`, for which the inhibition was 44.9% (inactive).

As for `CCCCn1c(NC(=O)c2ccc(Br)o2)c(C(=O)OCC)c2nc3ccccc3nc21`, the inhibition is 56.4% (active).

Take `CCCCCCn1c(N)c(C(=O)NCCN2CCOCC2)c2nc3ccccc3nc21`: the inhibition was 23.2% (inactive).

As to `CN(C)C(=O)Oc1ccc(-c2nnco2)cc1`, the inhibition is 2.3% (inactive).

Consider `CCCNC(=O)c1c(N)n(CC2CCCO2)c2nc3ccccc3nc12` (stereo not given), for which the inhibition is 56.1% (active).

On to `CCN(CCNc1ccc([N+](=O)[O-])c2cccnc12)S(=O)(=O)c1ccc(Cl)cc1`, for which the inhibition is 36.7% (inactive).

With `O=C(N=Nc1c(O)[nH]c(=O)[nH]c1=O)C1COc2ccccc2O1` (stereo not given), the inhibition is 56.6% (active).

As for `CC(C)(C)NC(=O)NC(=O)CN1CC=C(c2ccccc2)CC1`, the inhibition is 7.7% (inactive).

Take `O=C(NCCCN1CCOCC1)C(Cl)(Cl)Cl`: the inhibition is -7.8% (inactive).

Take `O=C1/C(=C/c2cc([N+](=O)[O-])ccc2Cl)N2CCC1CC2`: the inhibition is -0.3% (inactive).

Take `COc1ccc(-c2cc(=NCCC(=O)O)c3cc(C)ccc3o2)cc1`: the inhibition is 3.9% (inactive).

As to `COc1ccccc1NC1(C#N)CCCCC1`, the inhibition was 38.8% (inactive).

As for `CCCCn1c(NS(=O)(=O)c2ccc(C)cc2)c(C(=O)OCC)c2nc3ccccc3nc21`, the inhibition was 52.3% (active).

Turning to `COc1ccc(P2(=O)Nc3ccccc3N2)cc1`, the inhibition is 52.2% (active).

For `COc1ccc(C(=O)C2CCCN(C3CSCCSC3)C2)cc1OC` (stereo not given), the inhibition was 8.3% (inactive).

Regarding `Cc1cc2c(C(C)C)c(O)c(O)c(C=O)c2c(O)c1-c1c(C)cc2c(C(C)C)c(O)c(O)c(C=O)c2c1O`, the inhibition was 51.4% (active).

In the case of `Nc1c(C(=O)NC2CCCC2)c2nc3ccccc3nc2n1CC1CCCO1` (stereo not given), the inhibition was 62.2% (active).

On to `O=C1/C(=C\c2cc3c(cc2Br)OCO3)N2CCC1CC2`, for which the inhibition was 19.8% (inactive).

As to `CCn1nc(-c2ccccc2)nc2c(=O)n(C)c(=O)nc1-2`, the inhibition is 7.6% (inactive).

With `COc1cccc(CN2CCCCC2c2cccnc2)c1` (stereo not given), the inhibition was -2.6% (inactive).

For `O=C1C=Cc2ccccc2C1=O`, the inhibition is 75.2% (active).

Turning to `COc1ccc(-c2nc3ccccc3c(=O)n2-c2cccnc2)cc1`, the inhibition was -2.9% (inactive).

Consider `C[N+](C)(C)c1ccccc1`, for which the inhibition is 10.3% (inactive).

`OC1(c2cccnc2)CC2CCC(C1)N2Cc1nnnn1Cc1ccccc1` (stereo not given): the inhibition is -8.1% (inactive).

For the compound `CCCCn1c(N)c(C(=O)OCC2CCCO2)c2nc3ccccc3nc21` (stereo not given), the inhibition was 12% (inactive).

With `NCCNc1ccc([N+](=O)[O-])c2cccnc12`, the inhibition is 51.1% (active).

For the compound `O=C1/C(=C/c2cc3c(cc2Cl)OCO3)N2CCC1CC2`, the inhibition was 51% (active).

In the case of `O=C1C(=O)c2cccc3cccc1c23`, the inhibition was 44.3% (inactive).

Take `COc1cccc(C2CC3C(=O)C=CC2N3Cc2ccccc2)c1` (stereo not given): the inhibition is 61.2% (active).

As for `O=C1CN=C(c2ccc(F)cc2)c2oc3ccccc3c2N1`, the inhibition was -7.1% (inactive).

In the case of `CCn1nc(-c2cccs2)nc2c(=O)n(C)c(=O)nc1-2`, the inhibition is 8.9% (inactive).

For `CCOP(=O)(OCC)C(c1ccccc1)N(C)C=O` (stereo not given), the inhibition was 1.8% (inactive).

For the compound `O=[N+]([O-])c1ccc(NCCCN2CCOCC2)c2ncccc12`, the inhibition is 57.5% (active).

Consider `COc1ccc(OP(=O)(Nc2ccccc2)Nc2ccccc2)cc1`, for which the inhibition is -14.6% (inactive).

In the case of `O=C(CN1CCOCC1)NCC(=O)Nc1ccc(Br)cc1C(=O)c1ccccc1`, the inhibition was -0.3% (inactive).

Turning to `O=C1NC(=O)C2(Cc3ccccc3N3CCCC32)C(=O)N1` (stereo not given), the inhibition was -47.2% (inactive).

Consider `CC(NC(=O)Oc1ccccc1)C(c1cccs1)N1CCOCC1` (stereo not given), for which the inhibition is 3% (inactive).

Turning to `COc1ccc(N2C(=O)NC(=O)/C(=C/c3ccc4c(c3)Cc3ccccc3-4)C2=O)cc1`, the inhibition is -32.8% (inactive).

Regarding `CCN(CC)c1ccc([N+](=O)[O-])c2cccnc12`, the inhibition was 67.2% (active).

As for `O=C(Nc1ccc2c(c1)OCO2)c1cn(Cc2ccc(F)cc2)nn1`, the inhibition is 12.6% (inactive).

Regarding `CC(C)CCNC(=O)c1c(N)n(CC2CCCO2)c2nc3ccccc3nc12` (stereo not given), the inhibition was 23.9% (inactive).

`CCOC(=O)c1c(N)n(CCCOC(=O)c2ccco2)c2nc3ccccc3nc12`: the inhibition was 0.2% (inactive).

As for `O=C(c1ccccc1)c1ccc(N=Nc2c(O)[nH]c(=O)[nH]c2=O)cc1`, the inhibition was -8.7% (inactive).

With `COCCNC(=O)c1c(NC(=O)c2ccc(Br)o2)n(Cc2ccccc2)c2nc3ccccc3nc12`, the inhibition is 46.5% (inactive).

For the compound `O=C1/C(=C/c2ccc3c(c2)OCO3)N2CCC1CC2`, the inhibition was -2.8% (inactive).

`Cc1cc(C=O)c(C)n1CC1CCCO1` (stereo not given): the inhibition was -8.4% (inactive).

For `CCOC(=O)C(NC(C)=O)C(OC(C)=O)c1cccc(N(CCCl)CCCl)c1` (stereo not given), the inhibition was -101% (inactive).

As for `Cc1nonc1OCCNc1ccc([N+](=O)[O-])c2cccnc12`, the inhibition is 33.9% (inactive).

For `CCC(=O)N1c2ccc(S(=O)(=O)CCC(=O)N3CCC4(CC3)OCCO4)cc2CC1C` (stereo not given), the inhibition is -5.2% (inactive).

Consider `CCOP(=O)(OCC)C(O)c1ccc(OC)c(OC)c1` (stereo not given), for which the inhibition is 2.3% (inactive).

With `Cc1ccccc1NC1(C#N)CCCCC1`, the inhibition is -0.6% (inactive).

As to `CN1C(=O)C(=Cc2ccccc2OCc2ccccc2Cl)C(=O)N(C)C1=O`, the inhibition is -9.8% (inactive).

As a reminder, the inhibition is the change of the read-out against control, counted positive when it falls.
